The record followed here is PubChem BioAssay.

Values without a mark were called inactive. For some of these results: Entries with a potency or affinity are not part of this list. Activity calls are given as the source filed them. Unless noted, no rule for the calls is given here.

The nature of assay [1]: antimalarial activity against Dd2 strain (AID 2302;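 active = growth inhibition above 50% at the single 2 µM test dose, taken to imply half-maximal potency below 2 µM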;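 also: 0% = DMSO untreated growth and 100% = chloroquine plus artemisinin killed control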). As to conditions: P. falciparum Dd2 in RBCs, LDH growth readout, 72 h; at 2 µM; stronger effect = higher value.
The nature of assay [2]: HepG2 cytotoxicity, primary screen, cytotoxicity control for P. falciparum antimalarial project, cell-based, ATP luminescence (AID 2303;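 active = inhibition above 50%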;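 also: 0% = DMSO wells and 100% = digitonin-killed cells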). The note with it: HepG2 viability, 24-48 h, at 10 µM, stronger effect = higher value.
Assay [3] has as its target L-lactate dehydrogenase (Plasmodium falciparum (isolate CDC / Honduras)) (UniProt Q27743). In words: PfLDH activity inhibition – cell lysate, 3D7 strain, counter-screen for P. falciparum growth inhibition project (AID 2304).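 Also: 0% = vehicle and 100% = reference inhibitor.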 The note with it: P. falciparum 3D7 crude extract, LDH APAD/NBT absorbance; at 2 µM; stronger effect = higher value. A general note: Counterscreens check selectivity or assay interference.

The nature of assay [4]: inhibition of 3D7 malaria parasite growth – strain 3D7 (AID 2306).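 Also: 0% = DMSO wells and 100% = chloroquine plus artemisinin control wells.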 As to conditions: P. falciparum 3D7 erythrocytic growth, LDH absorbance, 72 h; at 2 µM; stronger effect = higher value.
For assay [5], the target named is Calcium-dependent protein kinase 1 (Plasmodium falciparum (isolate 3D7)) (UniProt P62344). Put plainly: PfCDPK1 kinase inhibitors, biochemical, TCAMS library (AID 1159585; cut-off not given, nearly all actives have IC50 up to about 0.98 µM;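 also: inhibitors leave more ATP so luminescence rises with inhibition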). The note with it: recombinant PfCDPK1, Kinase-Glo ATP depletion luminescence.
Calcium-dependent protein kinase 1 (Plasmodium falciparum (isolate 3D7)), sequence (P62344 whole entry, looked up): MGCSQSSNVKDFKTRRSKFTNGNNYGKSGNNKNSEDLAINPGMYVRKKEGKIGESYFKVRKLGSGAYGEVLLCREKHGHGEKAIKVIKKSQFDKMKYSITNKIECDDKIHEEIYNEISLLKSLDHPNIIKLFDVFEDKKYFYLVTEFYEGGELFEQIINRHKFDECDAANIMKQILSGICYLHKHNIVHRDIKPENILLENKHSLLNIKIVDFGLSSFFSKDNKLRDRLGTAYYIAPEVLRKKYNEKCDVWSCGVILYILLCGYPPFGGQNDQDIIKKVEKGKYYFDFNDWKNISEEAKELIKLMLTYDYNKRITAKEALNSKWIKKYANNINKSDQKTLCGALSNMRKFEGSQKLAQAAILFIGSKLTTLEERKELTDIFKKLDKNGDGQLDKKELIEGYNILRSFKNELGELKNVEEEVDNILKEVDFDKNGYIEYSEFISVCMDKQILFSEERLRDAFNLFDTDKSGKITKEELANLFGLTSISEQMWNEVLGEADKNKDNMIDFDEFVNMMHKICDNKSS
For assay [6], the target named is Protein kinase 7 (PK7), Plasmodium falciparum 3D7 (PF3D7_0213400) (UniProt Q7YTF7). Put plainly: inhibition of Plasmodium PK7 catalytic activity – biochemical, TCAMS antimalarial set, Kinase-Glo luminescence (AID 1159587). As to conditions: recombinant PfPK7, Kinase-Glo ATP depletion luminescence. (In general: In Kinase-Glo more light means more ATP remaining.)
Protein kinase 7 (PK7), Plasmodium falciparum 3D7 (PF3D7_0213400), sequence (Q7YTF7 1-343): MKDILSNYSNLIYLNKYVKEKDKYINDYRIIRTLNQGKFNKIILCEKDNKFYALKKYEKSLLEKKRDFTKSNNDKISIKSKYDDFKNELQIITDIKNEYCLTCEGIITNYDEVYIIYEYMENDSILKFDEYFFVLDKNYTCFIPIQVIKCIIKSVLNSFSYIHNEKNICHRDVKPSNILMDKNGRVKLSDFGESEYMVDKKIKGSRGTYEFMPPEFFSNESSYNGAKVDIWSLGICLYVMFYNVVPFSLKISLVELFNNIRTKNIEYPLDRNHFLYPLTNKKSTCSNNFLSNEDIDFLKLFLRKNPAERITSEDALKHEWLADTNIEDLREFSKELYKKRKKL
Assay [7] deals with Calcium-dependent protein kinase 4 (Plasmodium falciparum (isolate 3D7)) (UniProt Q8IBS5). Put plainly: PfCDPK4 kinase inhibitors, biochemical, TCAMS library (AID 1159588; cut-off not given, nearly all actives have IC50 up to about 0.91 µM). As to conditions: recombinant PfCDPK4, Kinase-Glo ATP depletion luminescence.
Calcium-dependent protein kinase 4 (Plasmodium falciparum (isolate 3D7)), sequence (Q8IBS5 whole entry, looked up): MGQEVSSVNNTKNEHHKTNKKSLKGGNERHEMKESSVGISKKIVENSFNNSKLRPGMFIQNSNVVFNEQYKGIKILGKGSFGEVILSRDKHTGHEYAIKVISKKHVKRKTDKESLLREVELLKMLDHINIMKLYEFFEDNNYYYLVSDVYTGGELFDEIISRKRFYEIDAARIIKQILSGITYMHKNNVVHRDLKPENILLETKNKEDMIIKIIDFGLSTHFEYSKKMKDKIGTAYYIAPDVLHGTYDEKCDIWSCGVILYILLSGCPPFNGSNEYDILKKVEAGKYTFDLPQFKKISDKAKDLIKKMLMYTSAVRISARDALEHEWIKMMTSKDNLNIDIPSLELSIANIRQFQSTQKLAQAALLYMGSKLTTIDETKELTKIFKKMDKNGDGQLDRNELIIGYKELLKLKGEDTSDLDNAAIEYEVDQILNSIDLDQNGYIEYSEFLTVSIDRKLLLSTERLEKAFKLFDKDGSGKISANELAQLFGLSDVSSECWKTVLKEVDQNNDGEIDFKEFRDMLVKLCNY
Assay [8] addresses Plasmodium falciparum protein kinase 6 (PK6, PF3D7_1337100) (UniProt Q8IDW1). In words: PfPK6 kinase inhibitors, biochemical, TCAMS library (AID 1159586). The note with it: recombinant PfPK6, Kinase-Glo ATP depletion luminescence.

Plasmodium falciparum protein kinase 6 (PK6, PF3D7_1337100), sequence (Q8IDW1 1-305): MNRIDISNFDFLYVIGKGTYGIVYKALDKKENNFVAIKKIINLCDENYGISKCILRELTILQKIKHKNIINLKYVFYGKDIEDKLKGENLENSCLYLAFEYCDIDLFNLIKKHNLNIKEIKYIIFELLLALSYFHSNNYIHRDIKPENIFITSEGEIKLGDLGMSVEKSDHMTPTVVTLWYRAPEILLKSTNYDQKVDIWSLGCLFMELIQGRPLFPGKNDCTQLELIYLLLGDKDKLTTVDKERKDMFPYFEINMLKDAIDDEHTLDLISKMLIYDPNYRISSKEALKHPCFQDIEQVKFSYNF
L-lactate dehydrogenase (Plasmodium falciparum (isolate CDC / Honduras)), sequence (Q27743 whole entry, looked up): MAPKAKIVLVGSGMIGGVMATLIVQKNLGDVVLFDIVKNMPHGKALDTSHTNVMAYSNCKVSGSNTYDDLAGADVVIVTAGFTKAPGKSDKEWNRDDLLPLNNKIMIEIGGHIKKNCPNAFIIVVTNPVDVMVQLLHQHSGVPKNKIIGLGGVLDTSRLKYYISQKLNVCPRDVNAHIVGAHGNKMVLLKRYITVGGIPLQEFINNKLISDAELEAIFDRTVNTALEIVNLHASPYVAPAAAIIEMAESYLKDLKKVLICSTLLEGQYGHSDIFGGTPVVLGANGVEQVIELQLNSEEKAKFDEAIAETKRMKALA

Turning to `Cc1ccc(Nc2nc3cc(Nc4ccnc(Nc5cccc(CS(C)(=O)=O)c5)n4)ccc3o2)cc1`, the results for the growth inhibition in assay [1] and in assay [4] were 81% (active) and 101% (active), respectively. The results for the inhibition in assay [2] and in assay [3] were 55% (active) and 4%, respectively. Further, the outcome in assay [5], in assay [6] and in assay [7] was inactive.
As for `CN(c1ccc2c(c1)nc(NCc1ccc(F)cc1)n2C)c1ccnc(Nc2ccc(CS(C)(=O)=O)cc2)n1`, the growth inhibition in assay [1] was 79% (active); in assay [4], 97% (active). The inhibition (usually the drop in the measured response relative to a control, in per cent) is 48% in assay [2] and 7% in assay [3]. In addition, the outcome in assay [5], in assay [6] and in assay [7] was inactive.
As to `N=C(N)c1ccc(Nc2nc(Nc3ccc(-c4ccccc4)cc3)ncc2[N+](=O)[O-])cc1`, the growth inhibition in assay [1] is 35%; in assay [4], 99% (active). For the same molecule, the inhibition is 11% in assay [2] and -3% in assay [3]. In addition, the outcome in assay [5], in assay [6] and in assay [7] was inactive.
As for `CC(=O)Nc1nc(C)c(-c2csc(Nc3ccc(Cl)cc3)n2)s1`, the growth inhibition in assay [1] is 93% (active); in assay [4], 96% (active). For the same molecule, the results for the inhibition in assay [2] and in assay [3] were 14% and 0%, respectively. Besides, the outcome in assay [5], in assay [6] and in assay [7] was inactive.
Regarding `Nc1ncc(-c2cn[nH]c2)cc1-c1nc2ccc(Cl)cc2[nH]1`, the growth inhibition was 100% (active) in assay [1] and 101% (active) in assay [4]. In addition, the inhibition in assay [2] is 46%; in assay [3] it was -5%. Further, the outcome in assay [8], in assay [6] and in assay [7] was inactive.
`CS(=O)(=O)Cc1cccc(Nc2ncc(Cl)c(Nc3cccnc3C(N)=O)n2)c1`: the growth inhibition in assay [1] is 97% (active); in assay [4] it was 96% (active). The inhibition in assay [2] was 56% (active); in assay [3], -3%. For the same molecule, the outcome in assay [5], in assay [6] and in assay [7] was inactive.
As to `NCC1(c2nc(-c3ccc(Cl)c(O)c3)c(-c3ccncc3)[nH]2)CCCCC1`, the growth inhibition in assay [1] and in assay [4] was 98% (active) throughout. The inhibition in assay [2] is 48%; in assay [3] it was -2%. For the same molecule, the outcome in assay [8], in assay [6] and in assay [7] was inactive.
With `N#CCc1ccc(Nc2nccc(Nc3ccc(Oc4ccccc4)cc3)n2)cc1`, the growth inhibition is 47% in assay [1] and 98% (active) in assay [4]. The inhibition is -1% in assay [2] and 6% in assay [3]. For the same molecule, the result in assay [8], in assay [6] and in assay [7] was inactive.
For `CS(=O)(=O)CCNCc1cccc(-c2ccc3c(Nc4ccc(Oc5cccnc5)cc4)ccnc3c2)c1`, the values for the growth inhibition in assay [1] and in assay [4] were 99% (active) and 101% (active), respectively. Besides, the inhibition was 27% in assay [2] and 4% in assay [3]. The outcome in assay [8], in assay [6] and in assay [7] was inactive.
Regarding `COc1ccc(-c2cnc3ccc(NCCCO)nn23)cc1OC`, the growth inhibition in assay [1] was 90% (active); in assay [4] it was 98% (active). In addition, the inhibition in assay [2] is 9%; in assay [3] it was -1%. Further, the outcome in assay [8], in assay [6] and in assay [7] was inactive.
As to `CC(C)(CNC(=O)[C@@H]1CCCCN1)c1nc(-c2ccc(Cl)c(O)c2)c(-c2ccncc2)[nH]1`, the values for the growth inhibition in assay [1] and in assay [4] were 96% (active) and 97% (active), respectively. Besides, the values for the inhibition in assay [2] and in assay [3] were -8% and -10%, respectively. Besides, the outcome in assay [8], in assay [6] and in assay [7] was inactive.
Turning to `Cc1ccc(Nc2nccc(N(C)c3ccc4c(c3)nc(NC(=O)Cc3ccc(Cl)c(Cl)c3)n4C)n2)cc1S(N)(=O)=O`, the growth inhibition in assay [1] is 60% (active); in assay [4], 94% (active). Besides, the inhibition is 71% (active) in assay [2] and 0% in assay [3]. Moreover, the result in assay [8], in assay [6] and in assay [7] was inactive.
Turning to `CCOC(=O)c1cccc(NC(=O)Nc2cccc(-c3ncc(OCCCN)c4c3nc(-c3nonc3N)n4CC)c2)c1`, the values for the growth inhibition in assay [1] and in assay [4] were 98% (active) and 100% (active), respectively. The figures for the inhibition in assay [2] and in assay [3] were 16% and 2%, respectively. The outcome in assay [8], in assay [6] and in assay [7] was inactive.
Turning to `CN1CCN(Cc2cccc(-c3ccc4c(Nc5cc(O)c(Cl)cc5F)ccnc4c3)c2)CC1`, the values for the growth inhibition in assay [1] and in assay [4] were 100% (active) and 102% (active), respectively. The values for the inhibition in assay [2] and in assay [3] were -1% and 4%, respectively. For the same molecule, the result in assay [8], in assay [6] and in assay [7] was inactive.
Consider `Oc1cccc(Nc2ccnc3cc(-c4ccncc4)ccc23)c1`, for which the growth inhibition in assay [1] was 99% (active); in assay [4], 101% (active). In addition, the inhibition in assay [2] is 8%; in assay [3] it was 1%. Also, the outcome in assay [8], in assay [6] and in assay [7] was inactive.
Regarding `COc1ccc(-c2cnn3ccc(Nc4cc(OC)c(OC)c(OC)c4)nc23)cc1OC`, the growth inhibition in assay [1] is 100% (active); in assay [4], 98% (active). Besides, the inhibition in assay [2] was 57% (active); in assay [3] it was -4%. Moreover, the result in assay [8], in assay [6] and in assay [7] was inactive.
Regarding `CN(C(=O)c1cc2c(-c3cncnc3)cccc2[nH]1)c1ccccc1`, the values for the growth inhibition in assay [1] and in assay [4] were 99% (active) and 92% (active), respectively. Besides, the inhibition was 1% in assay [2] and 0% in assay [3]. In addition, the result in assay [8], in assay [6] and in assay [7] was inactive.
Regarding `CC(C)(CNCc1ccc(C(F)(F)F)cc1)c1nc(-c2ccc(Cl)c(O)c2)c(-c2ccnc(N)n2)[nH]1`, the figures for the growth inhibition in assay [1] and in assay [4] were 37% and 101% (active), respectively. In addition, the results for the inhibition in assay [2] and in assay [3] were 32% and -2%, respectively. The result in assay [8], in assay [6] and in assay [7] was inactive.
In the case of `CC(=O)Nc1cccc(Nc2nccc(Nc3ccc(Oc4ccccc4)cc3)n2)c1`, the growth inhibition in assay [1] is 99% (active); in assay [4], 101% (active). For the same molecule, the inhibition in assay [2] is 15%; in assay [3] it was -6%. In addition, the result in assay [8], in assay [6] and in assay [7] was inactive.
Regarding `CN(C)CCNCc1cccc(-c2ccc3c(Nc4ccc(Oc5ccccn5)cc4)ccnc3c2)c1`, the results for the growth inhibition in assay [1] and in assay [4] were 100% (active) and 99% (active), respectively. The inhibition in assay [2] was 27%; in assay [3] it was 2%. Moreover, the outcome in assay [8], in assay [6] and in assay [7] was inactive.
For the molecule `CC(C)(CN)c1nc(-c2ccc(Br)c(O)c2)c(-c2ccncc2)[nH]1`, the growth inhibition in assay [1] is 97% (active); in assay [4], 96% (active). Also, the inhibition in assay [2] was 31%; in assay [3] it was 0%. Further, the result in assay [8], in assay [6] and in assay [7] was inactive.
Take `COc1ccc(Nc2ncc3c(-c4cccc(NC(=O)Cc5cccc(O)c5)c4)c[nH]c3n2)cc1OC`: the growth inhibition is 96% (active) in assay [1] and 101% (active) in assay [4]. Also, the values for the inhibition in assay [2] and in assay [3] were 44% and -6%, respectively. For the same molecule, the outcome in assay [8], in assay [6] and in assay [7] was inactive.
